Compound activity deposited in PubChem by National Center for Advancing Translational Sciences (NCATS).
HP1b binding inh = blocks HP1-beta chromodomain binding to methylated histone tails. Potency, µM (doses to about 114 µM), inactives show at the highest dose activity change, negative = inhibition, actives largely listed as inhibitors. 0.56% of 390,000 active. AlphaScreen HP1-beta / biotin-H3K9me3 peptide binding; note: nearly all actives have a fitted effect of over 70% in size
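Compound inhibition of the preformed complex between 50 nM HP1-beta and 50 nM biotinylated H3K9me3 peptide was read by AlphaScreen. Buffer was PBS pH 7.4 with 0.01% Tween-20. Incubations ran 30 min at room temperature, with 10 ug/mL donor/acceptor beads.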
BAZ2B inh = BAZ2B (human) inhibition | Q9UIF8 | AlphaScreen BAZ2B-H3K14Ac peptide displacement | Potency, µM (highest dose often 114 µM), without a hit: top-dose activity change, negative = inhibition, usual class: inhibitors | 4.4% of 360,000 active; note: % is set by controls: 0 for no effect and ±100 for the full control effect; nearly all actives have a fitted effect of over 60% in size
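AlphaScreen displacement: compounds (up to 110uM) incubated 30 min at room temperature with a preformed 50 nM BAZ2B/50 nM biotinylated H3K14Ac peptide complex in PBS pH 7.4 with Tween-20. Donor and acceptor beads at 10 ug/mL final added, 20 min light-protected before reading.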
G9a inh = blocks human histone lysine methyltransferase G9a; 8.8% of 350,000 active; Potency, µM (top dose mostly 102 µM), for inactives: at the highest dose activity, negative = inhibition, hits mostly inhibitors; AID 504332; G9a H3K9 monomethylation, AlphaScreen, 2 h; note: % is set by controls: 0 for no effect and ±100 for the full control effect; nearly all actives have a fitted effect of over 75% in size
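Using a bead-based AlphaScreen, monomethylated H3K9 product from 2 h room-temperature reactions (G9a 20 nM, peptide 500 nM, SAM 20 uM) was detected with 0.5 ug/mL rabbit anti-H3K9me1 antibody.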
JMJD2A Tudor inh = inhibitors of human JMJD2A Tudor domain | AlphaScreen JMJD2A-Tudor / H3K4me3 peptide binding | 4.4% of 390,000 active | Potency, µM (titrated, usually from 114 µM), for the others: top-dose activity change, negative = inhibition, hits mostly inhibitors | O75164; note: % is set by controls: 0 for no effect and ±100 for the full control effect; nearly all actives have a fitted effect of over 50% in size
L3MBTL1 block = L3MBTL1 (human) inhibition; AlphaScreen L3MBTL1–H3K9me1 peptide binding; 0.66% of 230,000 active; AID 485360; Q9Y468; Potency, µM (doses to about 57.1 µM), inactives show at the top dose activity, negative = inhibition, most hits filed as inhibitors; note: % is set by controls: 0 for no effect and ±100 for the full control effect; nearly all actives have a fitted effect of over 60% in size
Target sequence (Q9Y468 whole entry, looked up): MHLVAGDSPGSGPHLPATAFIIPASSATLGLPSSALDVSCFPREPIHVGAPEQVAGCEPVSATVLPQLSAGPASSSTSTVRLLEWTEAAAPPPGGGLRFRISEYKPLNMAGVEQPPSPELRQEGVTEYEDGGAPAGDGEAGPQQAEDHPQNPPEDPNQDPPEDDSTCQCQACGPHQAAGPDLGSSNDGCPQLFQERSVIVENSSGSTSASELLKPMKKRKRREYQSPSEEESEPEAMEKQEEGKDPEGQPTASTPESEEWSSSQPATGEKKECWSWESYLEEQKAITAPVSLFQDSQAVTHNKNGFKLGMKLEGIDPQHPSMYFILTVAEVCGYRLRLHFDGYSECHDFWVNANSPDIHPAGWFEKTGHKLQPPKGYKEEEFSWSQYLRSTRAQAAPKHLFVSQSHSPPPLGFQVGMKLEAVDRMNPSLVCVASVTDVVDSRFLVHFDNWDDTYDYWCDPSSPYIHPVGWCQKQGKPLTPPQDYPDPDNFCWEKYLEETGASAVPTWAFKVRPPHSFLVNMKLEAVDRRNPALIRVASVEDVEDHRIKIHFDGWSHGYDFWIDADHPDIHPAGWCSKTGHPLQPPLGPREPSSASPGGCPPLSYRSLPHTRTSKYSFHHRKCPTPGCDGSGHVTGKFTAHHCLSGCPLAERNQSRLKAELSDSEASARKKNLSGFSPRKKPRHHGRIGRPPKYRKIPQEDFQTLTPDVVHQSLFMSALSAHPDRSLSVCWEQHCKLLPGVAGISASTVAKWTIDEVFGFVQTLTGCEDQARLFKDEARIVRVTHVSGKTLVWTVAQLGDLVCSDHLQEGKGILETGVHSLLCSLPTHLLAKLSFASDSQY
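First, the protein-peptide complex forms for 30 min at room temperature (L3MBTL1 50 nM, biotinylated H3K9me1 peptide 75 nM). Next, compounds are pin-transferred and incubated 30 min. Finally, AlphaScreen beads are added and read after 30 min.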
Active calls of the source: *; u = inconclusive; x = not tested or not shown; ! = repeats disagree; [ ] = dose if it differs, or a comment. Shown are actives, neighbours in structure and some others; about 11% of the full set was active somewhere. Calls come from the whole dose curve; as a rule, active = well fitted inhibition curve with a large enough effect; inconclusive = small, poorly fitted or top-dose-only effect; inactive = no such curve, though single readings can be large or run the other way. Potency is the fitted concentration of half-maximal effect.

SMILES	HP1b binding inh	BAZ2B inh	G9a inh	JMJD2A Tudor inh	L3MBTL1 block
Cc1ccc(NC(=O)CSc2nc3nccnc3c(=O)n2CCc2c[nH]c3ccccc23)cc1	28%	u	-31%[59 µM]	-9%	x
O=C1CN(C(=O)N[C@@H](Cc2ccccc2)C(=O)N[C@@H](C(=O)O)c2ccccc2)c2ccccc2N1	18%	-5%	-9%[59 µM]	32µM*	x
Brc1ccc(-c2nn3c(-c4ccccn4)nnc3s2)o1	34%	18µM*	20µM*	14µM*	u
CCN1CCN(Cc2ccc(NC(=O)c3cc(NC(=O)c4cc(C)on4)cc(OC)c3)cc2C(F)(F)F)CC1	25%	u	45µM*	u	-8%
CN(C)c1ccc(/C=C(/C#N)C(=O)NCc2ccccc2)o1	40%	-11%	3.5µM*	-1%	-1%
Cc1ccc(Cl)cc1NC(=O)c1sc2nc(C)c(C)c(C)c2c1N	49%	-10%	u	-5%	x
CCc1nc2ccccc2n2c(-c3ccccc3)c3c(=O)n(C)c(=O)n(C)c3c12	76%	-7%[57.1 µM]	3%[59 µM]	18%	x
COc1ccccc1NC(=O)Cn1c(=O)n(-c2ccc(C)cc2)c(=O)c2c1cnn2C	35%	-1%	2%[59 µM]	-1%	x
CN(C)c1nc(N(C)C)n(Cc2c(Cl)cccc2Cl)n1	-17%	-23%	u	-25%	3%
c1c2c(cc3sc(N4CCOCC4)nc13)OCO2	u	-9%	-50%[2.33 µM]	u	-1%
CCOC(=O)c1c(CCl)nc2ccccc2c1C	32%	u	u	89µM*	-7%
COc1cccc(CNC(=O)c2oc3c(c2C)-c2nn(Cc4cccc(Cl)c4)cc2CC3)c1OC	17%	-21%	-40%[59 µM]	-22%	x
O=[N+]([O-])c1cc(S(=O)(=O)Nc2ccccc2)ccc1N1CCN(c2ccccc2)CC1	u	40µM*	32µM*	10µM*	u
Cc1cc(C)cc(C(=O)OCC(=O)N2CCCCCC2)c1	31%	0%	5%[59 µM]	-6%	11%
CCC1CCCCN1C(=O)CSc1n[nH]c(-c2ccccc2Cl)n1 (stereo not given)	23%[57 µM]	0%	-36%[59 µM]	-6%	x
Cc1ccc(NC(=O)CN(C)C(=O)COc2cccc3cccnc23)cc1	3%	50µM*	u	u	u
Cc1[nH]c2ccc(C(=O)OC(C)C(=O)N(C)C3CCCCC3)cc2c1C (stereo not given)	u	56µM*	45µM*	u	-25%
Cc1nc(SCCOc2ccccc2)[nH]c(=O)c1Cc1ccccc1	3%	3%	4%	-10%	5%
Cc1cccc(N2CCN(C(=O)C3CCCN(S(=O)(=O)c4ccc(Br)s4)C3)CC2)c1C (stereo not given)	34%	-18%	u	-5%	x
Cc1ccc(S(=O)(=O)NC(=O)c2ccc(-c3ccc(-c4ccccc4)cc3)o2)c(C)c1	x	u	40µM*	x	-10%
Cc1cc(=O)[nH]c2nnc(SCC(N)=O)n12	8%	1%	6%[59 µM]	-13%	x
O=C(NCc1ccc(F)cc1)c1c(O)nc2ccccn2c1=O	46%	-2%	14%[59 µM]	8%	x
O=C(CNC1CCCC1)Nc1ccc(N2CCCCCC2)cc1	40µM*	22µM*	5.6µM*	2.8µM*	-24%
CSc1nc2ccc(NC(=O)C3=NN(c4ccccc4)C(=O)CC3)cc2s1	-2%	-31%	45µM*	u	u
CCN(CC)c1ccc(-n2nc3cc(C)c(NC(=O)c4ccccc4C)cc3n2)c(C)c1	129%	37%	95%[59 µM]	47%	x
SMILES	HP1b binding inh	BAZ2B inh	G9a inh	JMJD2A Tudor inh	L3MBTL1 block
COc1cc(C2c3cc4c(cc3OC(C)(N3CCCC3)C2C)OCO4)cc(OC)c1OC (stereo not given)	-31%	x	x	u	x
COCCOCC(O)CN1CCN(c2ccc(C)cc2)CC1 (stereo not given)	-38%	x	4.5µM*	u	-7%
COc1ccc(OC)c(CN2CCN(Cc3cc(OC)c(OC)c(OC)c3)CC2)c1	u	79µM*	-9%[0.501 µM]	22µM*	1%[2.29 µM]
COc1cccc(Cn2cnc3c(NS(=O)(=O)c4cc(Cl)ccc4Cl)c(C)c(C)cc32)c1	17%	-1%	8.9µM*	-14%	-5%
O=C1NN(c2ccc(F)cc2)C(=O)/C1=C/c1cccs1	-17%	-36%	45µM*	-32%	-17%
O=C(NCc1ccc(Cl)cc1)C(=O)NCC(c1cccnc1)N1CCN(c2ccccc2)CC1 (stereo not given)	12%	-12%	1%[59 µM]	-21%	x
CCCOc1ccc(C2C(=O)N(C3CCCCCC3)CC(=O)N2CCC)cc1OC (stereo not given)	20%	2%	-4%[59 µM]	-25%	x
CCCN1C(=O)c2ccccc2NC1c1ccc(OC)c(COc2cccc(OC)c2)c1 (stereo not given)	17%[57 µM]	x	x	-18%[57.1 µM]	x
COc1ccc(-c2nc(-c3ccccc3)nc(Cl)c2C#N)cc1	30%	4%	u	u	13%
O=CN1CCN(C(=S)NC(=O)c2ccc(Cl)cc2)CC1	53%	-15%	45µM*	1%	x
CC(=O)N1CCN(c2ccc(NCc3ccccc3)cc2)CC1	-8%	u	14µM*	u	-5%
COc1ccc(-c2nc(CS(=O)(=O)CC(=O)Nc3cccc(C(C)=O)c3)c(C)o2)cc1	21%	-10%	20µM*	-30%	x
Cc1ccc(-c2nc(C(=O)NCc3ccccc3Cl)c3n2CCCCC3)cc1	-5%	-32%	-9%[59 µM]	-18%	x
Cc1ccc2nc(N(CCCN(C)C)C(=O)c3ccc(S(=O)(=O)N4CCOCC4)cc3)sc2c1	12%	-11%	-2%	-14%	x
Cc1ccc(CN2CCN(/N=C/C(Br)=C\c3ccccc3)CC2)cc1	-24%	32µM*	x	u	5%
COc1ccccc1/C=C/c1nc(C#N)c(NCc2ccccc2)o1	19%	-34%	u	-1%	x
CCOc1cc(-c2ccc(OC(=O)c3ccc(Cl)cc3)c(OC)c2)cc(=O)c2c(C)oc(C)c12	-8%	u	u	u	x
COc1ccc2c(CC(=O)OCC(=O)Nc3ccc(S(N)(=O)=O)cc3)coc2c1	6%	-10%	11%[12.7 µM]	-32%	x
O=C(COC(=O)c1cc(=O)c2ccccc2o1)Nc1ccccc1F	20%	x	x	-4%	4%
S=c1[nH]c(-c2ccccc2)cn1/N=C/c1cccnc1	31%	-19%	2.5µM*	0.79µM*	x
COc1ccc(N2CCN(C(=O)COC(=O)CCS(=O)(=O)c3ccc(C)cc3)CC2)cc1	-10%	-17%	40µM*	-10%	-5%
O=C(Nc1ccc(S(=O)(=O)NC2=NCCCCC2)cc1)C1COc2ccccc2O1 (stereo not given)	22%	-14%	-23%[12.7 µM]	-19%	x
CCCOc1ccccc1C(=O)Nc1ccc(-c2nc3ccc(C)cc3s2)cc1	45%	4%	29%[59 µM]	15%	x
CCOc1ccccc1C(=O)N1CCCCC1CCN1CCOCC1 (stereo not given)	39%	0%	-6%[59 µM]	-19%	x
